Measured values from PubChem BioAssay (NCI).
The panel holds about 83,000 compounds, 20% with a hit somewhere; the sample as a whole holds those more often.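 Activity criterion: percent growth below 10, measured after cells in 96-well plates were exposed to a single compound concentration for 48 hours.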 Activity calls are given as the source filed them.

These molecules were tested on ACHN renal (assay: NCI-60 one-dose screen, 48 h (100 = growth as untreated, 0 = no growth, -100 = all killed)). Settings: 10 µM unless noted.

Row | Compound | growth
1 | COc1ccc(C(O)c2cc3c(N)c(C(=O)Nc4cccc(Br)c4)sc3nc2C)cc1 (configuration not stated) | 19.8% (inactive)
2 | CC/C(=C(/c1ccc(Cl)cc1)c1ccc(OCCN2CCCCC2)cc1)c1ccc(OC)cc1 | 81.2% (inactive)
3 | CCOC(=O)c1c2c(n3cccc(F)c13)C(=O)c1ncccc1C2=O | 7% (active)
4 | CC(=O)O[C@@H]1C[C@]2(C(C)C)O[C@@]1(C)[C@@H]1CCC(C)=C1[C@@H]2OC(=O)/C=C/c1ccccc1 | 34.6% (inactive)
5 | O=C(O)c1ccc(-n2cc(/C=N/Nc3ccccc3)c(-c3ccc(F)cc3F)n2)cc1 | 47.1% (inactive)
6 | O=C(NCc1ccc(Cl)cc1Cl)C1CCC(=O)N1c1cccs1 (configuration not stated) | 95% (inactive)
7 | CCSc1oc(-c2ccccc2)nc1[P+](c1ccccc1)(c1ccccc1)c1ccccc1 | -5.44% (active)
8 | O=C1C(=O)N(Cc2ccc(-c3ccccc3)cc2)c2ccc(OC(F)(F)F)cc21 | 41.7% (inactive)
9 | Cc1nc2sc(C(=O)Nc3ccc(Br)cc3)c(N)c2cc1C(O)c1ccccc1 (configuration not stated) | 72.4% (inactive)
10 | O=C(Cn1cc(CSc2nc3ccccc3o2)nn1)Nc1ccc(F)cc1F | 93.9% (inactive)
11 | COC(=O)c1nc(-c2ccc(C)cc2)oc1S(=O)(=O)c1cccc(OC)c1 | 42.8% (inactive)
12 | COc1ccc(C/C(C)=C(/c2ccc(OCCN(C)C)cc2)c2ccc(OC(=O)NCc3ccccc3)cc2)cc1 | 90.9% (inactive)
13 | COc1ccc(/C=C(\C#N)n2nnc3cc(F)c(F)cc32)cc1 | 55.4% (inactive)
14 | COC(=O)c1c2c(c(C)[n+]([O-])c1C)C(=O)C(NCc1cccc(OC)c1)=CC2=O | 47.8% (inactive)
15 | COc1ccc(-c2nc3cc(C(=O)NCc4ccccc4)ccc3n2C2CCCCC2)cc1 | 74.3% (inactive)
16 | CCN(CC)CCn1c2ccc(OC)cc2c2sc3cc(OC)ccc3c(=O)c21 | -38.8% (active)
17 | COc1ccc(C(=O)N2c3ccccc3Sc3ccccc32)c(OC)c1 | 43.5% (inactive)
18 | CCN1CCN(C(=O)[C@]23CCC(C)(C)C[C@@H]2C2=CC[C@@H]4[C@@]5(C)CCC(=O)C(C)(C)[C@@H]5CC[C@@]4(C)[C@]2(C)CC3)CC1 | 65.7% (inactive)
19 | Clc1ccc2c(NC3CCC(N4CCOCC4)CC3)ccnc2c1 (configuration not stated) | 73.8% (inactive)

Row | Compound | growth
20 | CCCOC(=O)Nc1nc2ccc(SCC(C)C)cc2s1 | 51.9% (inactive)
21 | COc1ccc(Nc2ncc(Br)c(NCCCNC(=O)c3cccs3)n2)cc1 | 21.3% (inactive)
22 | N#Cc1c(-c2ccccc2)cc(-c2ccc(Nc3nc(Nc4ccc(Cl)cc4)nc(Nc4ccc(Cl)cc4)n3)cc2)nc1N | -32.5% (active)
23 | COC(=O)c1c(C)c2n(c1C)C(=O)C(c1ccccc1)=C2 | 74% (inactive)
24 | COc1ccc(Nc2ncc(Br)c(NCCCNC(=O)C3CCCC3)n2)cc1 | 19.8% (inactive)
25 | C=CCn1c(C)nc2ccc(Nc3nc(Nc4ccc5nc(C)n(CC=C)c5c4)c4ccccc4n3)cc21 | -80% (active)
26 | O=C(O)c1cn(C2CC2)c2cc(N3CCN(Cc4ccc5ccccc5c4O)CC3)c(F)cc2c1=O | 59% (inactive)
27 | N#C/C(=C\c1c(-c2ccccc2)[nH]c2ccccc12)C(N)=O | 88.8% (inactive)
28 | COc1ccc(C2CC(c3ccc(Nc4nc(Nc5ccccc5)nc(Nc5ccccc5)n4)cc3)=NN2C(C)=O)cc1 (configuration not stated) | 100% (inactive)
29 | COc1cc2c(c(OC)c1OC)CCC(c1cccc(C(=O)Nc3cccc(Cl)c3)c1)O2 (configuration not stated) | 65.4% (inactive)
30 | COc1cc(OCc2cccc(Br)c2C)cc(OC)c1C=O | 90.7% (inactive)
31 | COC1=CC(c2ccc[nH]2)=N/C1=C\c1[nH]c(C)c(C(=O)OC(C)C)c1C | -82.9% (active)
32 | CCCc1c(OC(=O)c2ccccc2)nc2[nH]c(=O)sc2c1C | 107% (inactive)
33 | CN(C)c1ccc(-c2c(C#N)c(N)nn2C(=O)c2ccc(NC(=O)c3ccccn3)cc2)cc1 | 87.2% (inactive)
34 | CC1CCN(CCOc2ccc(CNc3ccc4nc(CCC5CCCCC5)[nH]c4c3)cc2)CC1 | 54.7% (inactive)
35 | COc1cc2c(cc1OCCCN1CCN(CCCOc3cc4c(cc3OC)C(=O)N3CCC[C@H]3C=N4)CC1)C=CC(C)(C)O2 | 4.25% (active)
36 | Oc1c(I)cc(I)cc1CNCCN(Cc1ccccn1)Cc1ccccn1 | -84% (active)
37 | O=CN1N=C(c2cccc(Nc3ccnc4cc(Cl)ccc34)c2)CC1c1ccccc1 (configuration not stated) | 30.3% (inactive)
